Laboratory results published in PubChem BioAssay (Tox21).
Inconclusive results are not listed. The source made the active and inactive calls. Unless noted, calls follow the shape of the dose curve; as a rule, active = well fitted curve in the direction sought with a large enough effect in the repeat runs; inconclusive = weak or mixed curves; inactive = no such curve, though single readings can be large; an effect the other way counts as inactive or inconclusive.

How the values were obtained:
[1] = molecular target: Thyrotropin receptor (Homo sapiens) (UniProt P16473); assay: qHTS assay to identify small molecule agonists of the thyroid stimulating hormone receptor (TSHR) signaling pathway (AID 1224843; calls by dose curve; also: nearly all actives have a fitted effect of over 45% in size)
Sequence of Thyrotropin receptor (Homo sapiens) (P16473 whole entry, looked up): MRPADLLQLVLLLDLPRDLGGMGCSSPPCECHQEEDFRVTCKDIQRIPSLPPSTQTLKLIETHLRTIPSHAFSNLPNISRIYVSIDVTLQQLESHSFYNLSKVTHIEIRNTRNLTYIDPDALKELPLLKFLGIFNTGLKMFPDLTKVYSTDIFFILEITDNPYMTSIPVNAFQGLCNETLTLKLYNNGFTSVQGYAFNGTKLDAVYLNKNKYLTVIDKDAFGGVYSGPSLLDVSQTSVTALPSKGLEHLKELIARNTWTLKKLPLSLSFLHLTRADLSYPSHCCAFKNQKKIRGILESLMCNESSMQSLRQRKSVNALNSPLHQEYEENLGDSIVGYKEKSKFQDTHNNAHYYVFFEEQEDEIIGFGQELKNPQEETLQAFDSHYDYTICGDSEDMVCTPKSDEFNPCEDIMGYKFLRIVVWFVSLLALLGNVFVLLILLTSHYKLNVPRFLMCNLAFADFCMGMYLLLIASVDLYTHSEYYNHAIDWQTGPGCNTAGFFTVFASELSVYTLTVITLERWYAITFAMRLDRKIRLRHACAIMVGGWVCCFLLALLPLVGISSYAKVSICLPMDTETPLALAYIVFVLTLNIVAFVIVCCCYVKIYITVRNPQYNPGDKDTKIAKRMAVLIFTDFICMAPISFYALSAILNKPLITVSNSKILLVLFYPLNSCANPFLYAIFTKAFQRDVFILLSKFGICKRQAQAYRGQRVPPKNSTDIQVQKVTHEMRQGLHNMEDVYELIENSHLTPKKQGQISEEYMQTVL
Outline: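 Using 15 concentrations per compound in triplicate, cAMP production was monitored in TSHR-HEK293 cells after 30 min compound incubation at RT; HTRF reagents followed, with fluorescence intensity recorded after 1 h.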

[2] = qHTS assay to identify small molecule agonists of the hypoxia (HIF-1) signaling pathway - cell viability counter screen (AID 1224844; calls by dose curve; also: nearly all actives have a fitted effect of over 50% in size)
Outline: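 Cytotoxicity was measured in parallel with the HRE-driven beta-lactamase readout: after 17 hrs of compound exposure at 37C, HRE-bla ME-180 cells received CellTiter-Glo and luminescence was recorded 30 min later.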

[3] = qHTS assay to identify small molecule agonists of H2AX (AID 1224845; active = well fitted activation curve with a large enough effect in the signal ratio in the repeat runs, not every such curve was filed as active; the % refers to the signal ratio)
Outline: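 Wild-type CHO-K1 cells plated overnight, then exposed 3 hr at 37C to compounds at 15 concentrations (0.76% DMSO). Lysed, then HTRF anti-pH2AX(S139)-cryptate/anti-H2AX-d2 detection after 24 hr at room temperature; emissions 665 and 620 nm.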

[4] = qHTS assay to identify small molecule agonists of H2AX - cell viability counter screen (AID 1224847; calls by dose curve; also: top concentration of the series differs between compounds; nearly all actives have a fitted effect of over 30% in size)
Outline: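 Wild-type CHO-K1 cells (10% FBS medium) were plated overnight at 37C, exposed to compounds at 15 concentrations for 3 hr at 37C (0.76% DMSO final), and viability was read as CellTiter-Glo luminescence after 30 min at room temperature.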

[5] = qHTS assay to identify small molecule antagonists of the estrogen related receptor (ERR) signaling pathway from Tox21 library (AID 1224848); also: nearly all actives have a fitted effect of over 50% in size
Outline: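 Tox21 10K compounds in DMSO tested for ERR pathway antagonism in NTP's ERR cell line; 18 h, 37 C exposure; ONE-Glo luminescence.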

[6] = qHTS assay to identify small molecule agonists of the estrogen related receptor (ERR) signaling pathway from Tox21 library (AID 1224849; calls by dose curve; also: nearly all actives have a fitted effect of over 15% in size); details: ERR reporter cell line, ONE-Glo luciferase, 18 h; at 92.4 µM (top of the series) unless noted
Outline: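 Cells carrying the ERR reporter were plated and allowed to settle for 6 h, exposed to library compounds for 18 h at 37 C, then lysed with ONE-Glo and luminescence measured.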

[7] = qHTS RealTime-Glo MT Cell Viability Assay in HepG2 cells - 24 hour (AID 1224867); also: nearly all actives have a fitted effect of over 50% in size
Outline: (§1)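 Luminescence read-out: viable HepG2 cells reduce a prosubstrate to a NanoLuc substrate, giving a signal proportional to live cell number. Reads taken at 0, 8, 16, 24, 32 and 40 h of compound exposure at 37 C.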

[8] = A CellTox Green Cytotoxicity Assay to monitor cytotoxicity in HEK293 cells - 0 hour (AID 1224869); also: nearly all actives have a fitted effect of over 50% in size
Outline: (§2)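 Cells (HEK293, 600/well) and dye reagent are dispensed together. After 5 h at 37 C, 23 nL compound is pinned in. Plates stay at 37 C for 40 h with fluorescence read at 0h, 8h, 16h, 24h, 32h and 40h.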

[9] = qHTS RealTime-Glo MT Cell Viability Assay in HepG2 cells - 40 hour (AID 1224870); also: nearly all actives have a fitted effect of over 50% in size
Outline: (§3)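 HepG2 cells mixed with RealTime-Glo MT reagents (NanoLuc plus cell-permeant prosubstrate) were seeded at 600 cells/well, incubated 5 h at 37 C/5% CO2, then pinned with compounds in DMSO; nonlytic luminescence tracked viability during 40 h treatment.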

[10] = A CellTox Green Cytotoxicity Assay to monitor cytotoxicity in HEK293 cells - 40 hour (AID 1224871); also: nearly all actives have a fitted effect of over 45% in size
Outline: as §2

[11] = qHTS RealTime-Glo MT Cell Viability Assay in HEK293 cells - 16 hour (AID 1224872); also: nearly all actives have a fitted effect of over 50% in size; also: potency is read from the fitted curve at half-maximal effect
Outline: (§4)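 Nonlytic real-time viability readout: viable cells convert prosubstrate to NanoLuc substrate, giving luminescence proportional to live cell number. HEK293, 600 cells/well, compound added after 5 h, continuous culture at 37 C.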

[12] = qHTS RealTime-Glo MT Cell Viability Assay in HepG2 cells - 8 hour (AID 1224873); also: nearly all actives have a fitted effect of over 55% in size
Outline: as §3

[13] = qHTS RealTime-Glo MT Cell Viability Assay in HEK293 cells - 40 hour (AID 1224874); details: RealTime-Glo luminescence; max response: active compounds read low; also: nearly all actives have a fitted effect of over 50% in size
Outline: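 Real-time viability in HEK293: signal arises when living cells convert a prosubstrate for NanoLuc in the medium, so luminescence tracks viable cell number. Compound (23 nL, DMSO) added 5 h post-seeding; kinetic reads at 0–40 h, 37 C.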

[14] = A CellTox Green Cytotoxicity Assay to monitor cytotoxicity in HEK293 cells - 24 hour (AID 1224875); also: nearly all actives have a fitted effect of over 45% in size
Outline: as §2

[15] = A CellTox Green Cytotoxicity Assay to monitor cytotoxicity in HepG2 cells - 16 hour (AID 1224876); also: nearly all actives have a fitted effect of over 45% in size
Outline: (§5)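 Cells and non-lytic dye reagent are dispensed together (600 HepG2 cells/well) and incubated 5 h before DMSO compound transfer. Kinetic fluorescence is then recorded in the same wells during 40 h at 37 C.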

[16] = qHTS RealTime-Glo MT Cell Viability Assay in HepG2 cells - 32 hour (AID 1224877); also: nearly all actives have a fitted effect of over 55% in size
Outline: as §1

[17] = A CellTox Green Cytotoxicity Assay to monitor cytotoxicity in HepG2 cells - 24 hour (AID 1224878); also: nearly all actives have a fitted effect of over 45% in size
Outline: as §5

[18] = qHTS assay to identify small molecule agonists of the hypoxia (HIF-1) signaling pathway (AID 1224846; active = well fitted activation curve with a large enough effect in the signal ratio in the repeat runs, not every such curve was filed as active; the % refers to the signal ratio)
Outline: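 Compounds from the Tox21 10K library, dissolved in DMSO, are tested for induction of a hypoxia response element–controlled beta-lactamase reporter in ME-180 cells. Exposure lasts 17 hrs at 37C after a 5 hr settling period, followed by CCF4-AM FRET substrate.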

[19] = A CellTox Green Cytotoxicity Assay to monitor cytotoxicity in HepG2 cells - 40 hour (AID 1224879); also: nearly all actives have a fitted effect of over 40% in size
Outline: as §5

[20] = qHTS RealTime-Glo MT Cell Viability Assay in HEK293 cells - 32 hour (AID 1224868)
Outline: as §4
% is scaled to controls: 0 for no effect and ±100 for the full control effect.

CC(=O)CCCCn1c(=O)c2c(ncn2C)n(C)c1=O
inactive: Potency [1] | outcome [2] | outcome [3] | Potency [4] | Potency [5] | activity change, positive = activation [6] -5.11% [at 42.5 µM] | outcome [7] | outcome [8] | outcome [9] | Potency [10] | Potency [11] | outcome [12] | max response [13] -0.881% | outcome [14] | outcome [15] | outcome [16] | outcome [17]

O=C1c2ccccc2C(=O)c2cc(S(=O)(=O)O)ccc21
inactive: Potency [1] | outcome [2] | outcome [3] | outcome [18] | Potency [4] | outcome [7] | outcome [8] | outcome [9] | Potency [10] | outcome [12] | outcome [14] | outcome [15] | outcome [16] | outcome [17] | Potency [19]

COc1ccc2c(c1OC)C(=O)O[C@@H]2[C@H]1c2c(cc3c(c2OC)OCO3)CCN1C
inactive: Potency [1] | outcome [2] | outcome [3] | Potency [4] | Potency [5] | activity change, positive = activation [6] -16% [at 42.5 µM] | outcome [7] | outcome [8] | outcome [9] | Potency [10] | Potency [11] | outcome [12] | outcome [14] | outcome [15] | outcome [16] | outcome [17]

Cc1cc(NC(=O)C2=C(O)c3ccccc3S(=O)(=O)N2C)no1
inactive: Potency [1] | outcome [2] | Potency [4] | outcome [7] | Potency [20] | outcome [8] | outcome [9] | Potency [10] | Potency [11] | outcome [12] | max response [13] 4.93% | outcome [14] | outcome [15] | outcome [16] | outcome [17]

CCCCOC(=O)c1ccccc1
inactive: Potency [1] | outcome [3] | outcome [18] | Potency [4] | Potency [5] | activity change, positive = activation [6] 1.54% | outcome [7] | Potency [20] | outcome [8] | outcome [9] | Potency [10] | Potency [11] | outcome [12] | max response [13] 4.16% | outcome [14] | outcome [15] | outcome [16] | Potency [19]

CCCCNC1CC(C)(C)NC(C)(C)C1
inactive: Potency [1] | outcome [2] | outcome [3] | outcome [18] | activity change, positive = activation [6] 8.08% | outcome [7] | outcome [8] | outcome [9] | Potency [10] | Potency [11] | outcome [12] | max response [13] 10.4% | outcome [14] | outcome [15] | outcome [16] | outcome [17]

CCOC(=O)CC(=O)c1ccccc1
inactive: Potency [1] | outcome [2] | outcome [3] | outcome [18] | Potency [4] | outcome [7] | outcome [8] | Potency [10] | Potency [11] | outcome [12] | max response [13] 10.1% | outcome [14] | outcome [15] | outcome [16] | outcome [17] | Potency [19]

CC(C)NCC(O)COc1ccc(COCCOC(C)C)cc1 (configuration not stated)
inactive: Potency [1] | outcome [2] | outcome [3] | Potency [4] | outcome [7] | Potency [20] | outcome [8] | Potency [10] | Potency [11] | outcome [12] | max response [13] 3.86% | outcome [14] | outcome [15] | outcome [16] | outcome [17] | Potency [19]

O=Cc1ccc(Cl)c(Cl)c1
inactive: Potency [1] | outcome [2] | outcome [18] | Potency [4] | outcome [7] | outcome [8] | Potency [10] | outcome [12] | outcome [14] | outcome [15] | outcome [16] | outcome [17] | Potency [19]

Brc1ccc(-c2ccccc2)cc1
inactive: Potency [1] | outcome [2] | outcome [18] | Potency [4] | outcome [7] | Potency [20] | outcome [8] | outcome [9] | Potency [10] | outcome [12] | max response [13] 1.08% | outcome [14] | outcome [16] | outcome [17] | Potency [19]

CCN(CC)CC(=O)Nc1c(C)cccc1C
active: Potency [11] 10.7 µM
inactive: Potency [1] | outcome [2] | Potency [4] | outcome [7] | outcome [8] | outcome [9] | Potency [10] | outcome [12] | outcome [14] | outcome [15] | outcome [17]

Cc1ccsc1/C=C/C1=NCCCN1C
inactive: Potency [1] | outcome [2] | outcome [3] | Potency [4] | Potency [5] | activity change, positive = activation [6] -1.39% [at 42.5 µM] | outcome [7] | Potency [20] | outcome [8] | outcome [9] | Potency [10] | Potency [11] | outcome [12] | max response [13] 2.37% | outcome [14] | outcome [16] | outcome [17] | Potency [19]

CCOC(=O)c1ncn2c1CN(C)C(=O)c1cc(F)ccc1-2
inactive: Potency [1] | outcome [2] | outcome [3] | Potency [4] | outcome [7] | Potency [20] | outcome [8] | Potency [10] | Potency [11] | outcome [12] | max response [13] -10.6% | outcome [14] | outcome [15] | outcome [16] | outcome [17] | Potency [19]

CCOC(=O)c1ccc(OC(=O)CCCCCN=C(N)N)cc1
inactive: Potency [1] | outcome [2] | outcome [3] | Potency [4] | outcome [7] | outcome [8] | Potency [10] | Potency [11] | outcome [12] | max response [13] -15.8% | outcome [14] | outcome [17]

CN1C(C)(C)CCCC1(C)C
inactive: Potency [1] | outcome [2] | outcome [3] | Potency [4] | outcome [7] | Potency [20] | outcome [8] | outcome [9] | Potency [10] | Potency [11] | outcome [12] | max response [13] -1.11% | outcome [14] | outcome [15] | outcome [16] | outcome [17] | Potency [19]

c1ccc2c(c1)ccc1c3ccccc3ccc21
inactive: Potency [1] | outcome [2] | outcome [18] | Potency [4] | outcome [7] | outcome [8] | Potency [10] | Potency [11] | outcome [12] | max response [13] 6.22% | outcome [14] | outcome [15] | outcome [16] | outcome [17] | Potency [19]
